Screens deposited in PubChem by several laboratories.
Compounds with a hit are over-represented: about 4.7% of the library has one in this group of screens.
PABP polyA inh = PABP poly(A) RNA binding inhibitors, primary screen, biochemical, fluorescence polarization, uHTS; Polyadenylate-binding protein 1 (Homo sapiens), P11940; inhibition, % at 35 µM; 290,000 tested, 1% active; AID 2014, 2009;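 also: calls also rest on retests at 20 µM and on dose response follow-up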
eIF4H FP inh = human eIF4H binding inhibitors, primary screen, translation initiation inhibitor project, biochemical, uHTS, fluorescence polarization | 290,000 tested, 0.94% active | AID 2012, 2009 | eIF4H fluorescence polarization binding assay | inhibition, % at 35 µM;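 also: calls also rest on retests at 20 µM and on dose response follow-up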
Efflux pump inh = inhibitors of Candida efflux pumps in yeast, primary screen, S. cerevisiae, Nile Red, multiplex; S. cerevisiae Candida pump triplex; inhibition, % at 10 µM; 330,000 tested, 0.44% active; AID 485275, 2010;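 active = plate passing quality check with inhibition over a set limit, or well fluorescence over plate mean plus 4 SD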;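 also: Nile Red retained in pooled yeast measured as flow cytometry median fluorescence; higher means more Nile Red kept so more efflux inhibition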
MLLE-PAM2 inh = inhibitors of PABP1 MLLE–PAM2 peptide binding, primary screen, biochemical, fluorescence polarization, FITC-PAM2, GST-MLLE; Polyadenylate-binding protein 1 (Homo sapiens), P11940; inhibition, % at 20 µM; 360,000 tested, 0.36% active; in the data active = inhibition above about 35%, passing the limit was not always enough
ALR inh = inhibitors of human ALR sulfhydryl oxidase, primary screen, biochemical, H2O2 detection, HRP-luminol luminescence, single point | inhibition, % (concentration not given with the values) | purified ALR, DTT oxidation | AID 485317, 2010 | 290,000 tested, 3.8% active;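 active = mean replicate inhibition above about 79%, with every replicate also reaching it, limit read from the data; inconclusive = only one of the two criteria met; inactive = mean below limit and not every replicate reaching it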
Target sequence (P55789 whole entry, looked up): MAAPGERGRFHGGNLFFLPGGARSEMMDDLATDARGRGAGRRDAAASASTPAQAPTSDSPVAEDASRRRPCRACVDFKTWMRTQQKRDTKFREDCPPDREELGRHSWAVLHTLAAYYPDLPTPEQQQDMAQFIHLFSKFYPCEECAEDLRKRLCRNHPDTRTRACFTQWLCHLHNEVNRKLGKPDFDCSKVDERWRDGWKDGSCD
UBC9 SUMO inh = inhibitors of in vitro SUMOylation cascade, primary screen, biochemical, HTRF, uHTS; SUMO-conjugating enzyme UBC9 (Homo sapiens), P63279; HTRF SUMOylation assay, SAE1/SAE2 + UBC9; inhibition, % at 35 µM; 290,000 tested, 0.36% active; AID 2006, 2009; in the data active = inhibition above about 50%, passing the limit was not always enough; inconclusive = no clear call, values can overlap the other calls
Target sequence (P63279 whole entry, looked up): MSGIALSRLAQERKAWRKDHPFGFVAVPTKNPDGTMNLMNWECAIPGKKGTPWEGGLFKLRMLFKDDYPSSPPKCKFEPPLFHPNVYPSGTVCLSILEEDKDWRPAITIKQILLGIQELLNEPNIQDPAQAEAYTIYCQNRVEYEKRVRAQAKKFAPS
A number is an active result; – = inactive; ? = inconclusive; · = not tested or not shown; ! = a repeat was not active. Unless noted, no rule for the calls is given here.

SMILES	PABP polyA inh	eIF4H FP inh	Efflux pump inh	MLLE-PAM2 inh	ALR inh	UBC9 SUMO inh
CC(=O)Nc1ccc(S(=O)(=O)N2CCC(N3CCCCCC3)CC2)cc1	–	–	–	–	–	–
N#Cc1nc(-c2ccco2)oc1NCCc1ccccc1	–	–	–	–	98	–
Cc1oc(=O)c(NC(=O)c2cccc(Cl)c2)cc1C(=O)c1ccccc1	–	–	–	–	97.5	–
COc1ccc2c(c1)c(=O)oc1c(C)c(OCc3ccc(C(=O)O)cc3)ccc12	–	–	–	–	–	55
O=C(Cn1c(=O)oc2cc(S(=O)(=O)N3CCCCC3)ccc21)N1CCc2ccccc21	–	–	–	–	·	–
C=CCNC(=O)COc1cc(C)cc(C)c1C	–	–	–	–	–	–
COc1ccc(C(c2c[nH]c3ccccc23)c2c[nH]c3ccccc23)cc1O	–	–	–	–	88	–
COc1ccc(C(=O)Nc2ccccc2N2CCCC2)cc1S(=O)(=O)N1CCOCC1	·	·	–	–	98.1	·
Cc1cc(NS(=O)(=O)c2ccc(NC(=O)CSc3nc4ncc(Br)cc4[nH]3)cc2)nc(C)n1	–	–	–	–	99	–
COc1ccc(NC(=O)CSc2nnc(Cc3ccccc3)c(=O)n2N)c(OC)c1	·	·	–	–	–	·
CC(C)CN1CCN(Cc2nc3ccccc3s2)CC1CCO (stereo not given)	–	–	–	–	–	–
CCCc1c(O)nc(SCCN(CC)CC)n(C(=O)c2ccccc2)c1=O	–	–	–	–	98	–
CC1=Nc2ccc(C)cc2/C1=C/c1c(N)n2oc(C)cc2nc1=O	54!	?	–	–	–	–
CC(C)(C)OC(=O)N1CCC(C(=O)Nc2cccc(C(=O)NCc3ccccc3)c2)CC1	·	·	·	–	·	·
COCCCN1C(=O)C(CC(=O)NC(c2ccccc2)c2ccccc2)CC(C(=O)N(C(C)C)C(C)C)=C1C (stereo not given)	·	·	·	–	·	·
CCN(CC)c1ccc(NC(=O)COC(=O)C23CCC(=O)N2c2ccccc2S3)cc1 (stereo not given)	–	–	–	–	97	–
Cc1cc(O)cc(O)c1/C=N/NC(=O)c1ccc2c(c1)OCCO2	·	·	·	49	·	·
CCCCNC(=S)N(C)/N=C/c1ccc(OCc2ccc(C(=O)OC)cc2)c(OC)c1	61.4	–	–	–	–	–
Cc1ccc(-c2nc(CS(=O)(=O)CC(=O)N3CCCCCC3)c(C)o2)cc1	–	–	–	–	95	–
Cn1cc(Cl)c(-c2n[nH]c(=S)n2-c2ccc(F)cc2)n1	–	–	–	–	87.5	–
CCc1c(C)nc(N2CCN(c3cccc(OC)c3)CC2)[nH]c1=O	–	–	–	–	97.9	–
O=C(CSc1ccsc1[N+](=O)[O-])Nc1cc(F)ccc1F	–	–	·	–	·	–
CCOc1cc(/C=N\Nc2ccc([N+](=O)[O-])cc2)ccc1OCC(=O)Nc1ccc(C)c(C)c1	?	?	–	–	–	–
Cc1cc(C)c(C)c(S(=O)(=O)Nc2ccccc2N2CCOCC2)c1C	·	·	–	–	–	·
CC(=O)c1cccc(NC(=S)NC2CCCCCCC2)c1	–	–	–	–	–	–
SMILES	PABP polyA inh	eIF4H FP inh	Efflux pump inh	MLLE-PAM2 inh	ALR inh	UBC9 SUMO inh
Cc1ccc(S(=O)(=O)n2cc(CO)c3ccccc32)cc1	·	·	·	–	·	·
C=CCOc1ccc(C2OC34CCCCC3C(C#N)(C#N)C2(C#N)C(=N)O4)cc1 (stereo not given)	104	84	–	–	–	–
CCCOc1ccccc1N1C(=O)CC(N(O)c2ccccc2)C1=O (stereo not given)	–	–	–	–	97	–
O=C(CN1CCCc2ccccc21)NCc1ccc2c(c1)OCO2	–	–	–	–	–	–
COc1ccccc1NS(=O)(=O)c1cccc(NC(=O)c2cncc(Br)c2)c1	·	·	–	–	–	·
COC(=O)/C=C/C(=O)N1CCN(c2ccccc2C)CC1	–	–	–	–	98.3	–
COC(=O)[C@@H](Cc1ccccc1)NC(=O)[C@H]1CCC(=O)N1C(=O)OCc1ccccc1	–	–	–	–	·	–
CN(CCOc1ccc(Cl)cc1)C(=O)C1CCN(C(=O)c2ccc(F)cc2)CC1	–	–	–	–	–	–
